Test results taken from PubChem BioAssay AID1159580 (chemical genetic matrix, 2015).
The whole screen tested about 5,500 compounds, of which about 2,000 (36%) were called active. Inconclusive results (about 18%) are left out. Rule as the data show it: active = normalized growth mostly below about 0.91 (no sharp cut-off); inconclusive = no clear call, values can overlap the other calls; inactive = mostly above about 0.92. The list shows a part of the results.

Test: chemical genetic growth profiling, strain panel (AID 1159580);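 also: tested at 20 µM; growth read once vehicle control cultures reached saturation at 30 °C; 1 = growth at the plate median or of vehicle wells; lower values mean less growth of the strain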
Details: S. cerevisiae deletion strains, growth OD

Measured: normalized growth

C[C@]12CCC3c4ccc(OS(=O)(=O)O)cc4CCC3C1CCC2=O (some centres undefined)
inactive: locus YAL021C, strain ccr4, active compounds read low 0.957 | locus YAL026C, strain drs2, active compounds read low 1.01 | locus YAL030W, strain snc1, active compounds read low 0.986 | locus YBL061C, strain skt5, active compounds read low 0.967 | locus YBR009C, strain hhf1, active compounds read low 1.02 | locus YBR023C, strain chs3, active compounds read low 0.987 | locus YBR171W, strain sec66, active compounds read low 1 | locus YBR231C, strain swc5, active compounds read low 1.01 | locus YBR279W, strain paf1, active compounds read low 0.999 | locus YCL011C, strain gbp2, active compounds read low 0.998 | locus YCL016C, strain dcc1, active compounds read low 0.986 | locus YCL061C, strain MRC1, active compounds read low 1.01 | locus YCL069W, strain vba3, active compounds read low 0.995 | locus YCR088W, strain abp1, active compounds read low 0.998 | locus YDL005C, strain med2, active compounds read low 0.978 | locus YDL040C, strain nat1, active compounds read low 1 | locus YDR001C, strain nth1, active compounds read low 0.995 | locus YDR069C, strain doa4, active compounds read low 0.989 | locus YDR137W, strain rgp1, active compounds read low 0.976 | locus YDR159W, strain sac3, active compounds read low 1 | locus YDR195W, strain ref2 0.999 | locus YDR297W, strain sur2, active compounds read low 1 | locus YDR334W, strain swr1, active compounds read low 0.993 | locus YDR335W, strain msn5, active compounds read low 1 | locus YDR392W, strain spt3, active compounds read low 0.923 | locus YEL003W, strain gim4, active compounds read low 0.998 | locus YEL037C, strain rad23, active compounds read low 1.01 | locus YEL061C, strain CIN8 (second series), active compounds read low 1.03 | locus YER015W, strain faa2, active compounds read low 0.993 | locus YER016W, strain bim1, active compounds read low 0.962 | locus YER111C, strain swi4, active compounds read low 0.959 | locus YER155C, strain BEM2 (second series), active compounds read low 1 | locus YFR010W, strain ubp6, active compounds read low 1.02 | locus YGL167C, strain pmr1, active compounds read low 1 | locus YGL173C, strain kem1, active compounds read low 0.97 | locus YGL227W, strain vid30, active compounds read low 0.981 | locus YGL240W, strain doc1, active compounds read low 0.983 | locus YGL253W, strain hxk2, active compounds read low 0.996 | locus YHR013C, strain ard1, active compounds read low 0.939 | locus YHR027C, strain rpn1, active compounds read low 1.01 | locus YHR030C, strain SLT2, active compounds read low 0.961 | locus YHR079C, strain IRE1, active compounds read low 0.961 | locus YHR142W, strain chs7, active compounds read low 0.983 | locus YJL092W, strain hpr5, active compounds read low 1 | locus YJL095W, strain BCK1 (second series), active compounds read low 0.977 | locus YJL095W, strain BCK1, active compounds read low 0.992 | locus YJL115W, strain asf1, active compounds read low 0.995 | locus YJL129C, strain trk1, active compounds read low 0.958 | locus YJL154C, strain vps35, active compounds read low 0.974 | locus YJL164C, strain tpk1, active compounds read low 0.996 | locus YJL166W, strain qcr8, active compounds read low 1.01 | locus YJR066W, strain TOR1, active compounds read low 0.942 | locus YKL160W, strain elf1, active compounds read low 0.928 | locus YKR026C, strain gcn3, active compounds read low 1 | locus YKR091W, strain srl3, active compounds read low 0.991 | locus YLL001W, strain dnm1, active compounds read low 1.02 | locus YLL026W, active compounds read low 1.02 | locus YLL041C, strain sdh2, active compounds read low 0.991 | locus YLR027C, strain aat2, active compounds read low 1.01 | locus YLR113W, strain HOG1, active compounds read low 1.02 | locus YLR221C, strain rsa3, active compounds read low 1.04 | locus YLR258W, strain gsy2, active compounds read low 1 | locus YLR262C, strain YPT6 (second series), active compounds read low 0.984 | locus YLR320W, strain mms22, active compounds read low 1.01 | locus YLR342W, strain FKS1, active compounds read low 0.971 | locus YLR357W, strain rsc2, active compounds read low 0.983 | locus YLR370C, strain arc18, active compounds read low 1.01 | locus YLR384C, strain iki3, active compounds read low 0.981 | locus YML120C, strain ndi1, active compounds read low 1 | locus YMR058W, strain fet3, active compounds read low 1.01 | locus YMR125W, strain sto1, active compounds read low 0.97 | locus YMR129W, active compounds read low 1.01 | locus YMR205C, strain PFK2, active compounds read low 1 | locus YMR231W, strain pep5, active compounds read low 0.995 | locus YNL071W, strain lat1, active compounds read low 1.02 | locus YNL183C, strain NPR1, active compounds read low 0.975 | locus YNL209W, strain ssb2, active compounds read low 0.985 | locus YNL248C, strain rpa49, active compounds read low 0.89 | locus YNL322C, strain KRE1 (second series), active compounds read low 0.948 | locus YNR049C, strain mso1, active compounds read low 0.99 | locus YOR001W, strain rrp6, active compounds read low 1.03 | locus YOR070C, strain gyp1, active compounds read low 0.987 | locus YOR080W, strain dia2, active compounds read low 0.991 | locus YOR083W, strain WHI5, active compounds read low 0.912 | locus YOR106W, strain vam3, active compounds read low 0.971 | locus YOR231W, strain MKK1, active compounds read low 1 | locus YOR265W, strain rbl2, active compounds read low 1.01 | locus YOR270C, strain vph1, active compounds read low 0.917 | locus YOR290C, strain snf2, active compounds read low 0.977 | locus YPL051W, strain arl3, active compounds read low 0.987 | locus YPL078C, strain atp4, active compounds read low 0.965 | locus YPL106C, strain sse1, active compounds read low 0.968 | locus YPL240C, strain hsp82, active compounds read low 0.999 | locus YPL256C, strain CLN2, active compounds read low 0.982
